# In all, about 4,100 compounds went through this assay and about 1,600 (39%) were called active. Not shown: some 25% with an inconclusive outcome. The call rests on the fitted dose curve; in most records, active means well fitted inhibition curve with a large enough effect; inconclusive means small, poorly fitted or top-dose-only effect; inactive means no such curve, though single readings can be large or run the other way. The list shows a part of the results. Entries that show only a call come without a potency.
# Assay: qHTS Validation assay for Inhibitors of Plasmodium falciparum Dd2 growth in vitro; further: nearly all actives have a fitted effect of over 70% in size
# Details: P. falciparum Dd2 in RBCs, SYBR Green growth, 72 h; series mostly up to 28.7 µM
# Summary of the method: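 P. falciparum Dd2-infected red blood cells (2.5% hematocrit, 0.3% parasitemia) grown 72 h at 37 °C under 5% O2 with compounds in a titration, 29 uM to 0.5 nM final. Growth read as SYBR Green-1 fluorescence after ~16 h lysis; artesunate 300 nM as positive control.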
# Potency means the concentration at half of the fitted maximal effect.
row,SMILES,Potency
1,CC(C)N1C(=O)C(CC(=O)N(C)Cc2cccnc2)=C2CCCCC21 (stereo not given),inactive
2,COc1ccc2cc3cc(C(=O)NCCC(C)C)oc3nc2c1,inactive
3,Cc1cc(Nc2ccc(Br)cc2)n2nc(C)nc2n1,7.5 µM (active)
4,Cc1nn(C)c(C)c1CCC(=O)N1CCC(Cc2noc(-c3ccc(F)cc3)n2)C1 (stereo not given),inactive
5,O=C(NC1CCCN(c2cc(-c3ccccc3)[nH]n2)C1)c1cccc(Cl)c1 (stereo not given),inactive
6,C#CCN(C)Cc1nc(C2(O)CCN(C(C)=O)CC2)cs1,inactive
7,CCC(C(=O)NCCn1ccn2nc(-c3ccc(OC)cc3)cc2c1=O)c1ccccc1 (stereo not given),15 µM (active)
8,COc1cccc(C(NC(C)=O)c2ccc3cccnc3c2O)c1 (stereo not given),4.22 µM (active)
9,COc1cccc(CNC(=O)Cn2c(SCC(=O)Nc3ccc(F)cc3)nc3ccccc32)c1,inactive
10,COc1ccccc1NC(=O)CN1CCN(C2c3ccccc3-c3ccccc32)CC1,15 µM (active)
11,CN1C2CCC1/C(=C\c1ccccc1)C(=O)/C2=C\c1ccccc1,2.11 µM (active)
12,Fc1cc(F)cc(Cc2nc3nccc(-c4cccs4)n3n2)c1,inactive
13,CN(C(=O)c1ccc2c(c1)N(Cc1ccc(F)cc1)C(=O)c1ccccc1S2(=O)=O)C1CCCCC1,inactive
14,COc1ccc(/C=N/Nc2cc(C)nc(-n3nc(C)cc3C)n2)c(OC)c1,5.31 µM (active)
15,COc1ccc(C(=O)N2CCCC(n3cc(-c4nc(C(C)C)no4)nn3)C2)cn1 (stereo not given),inactive
16,COc1ccc(C2c3ccc4ccccc4c3Oc3ncn(CCCN(C)C)c(=N)c32)cc1 (stereo not given),2.99 µM (active)
17,Nc1cc2ccncc2c2ccccc12,0.266 µM (active)
18,COC(=O)C1=C(C)NC(C)=C(C(=O)OC(C)(C)CN(C)CCC(c2ccccc2)c2ccccc2)C1c1cccc([N+](=O)[O-])c1 (stereo not given),2.99 µM (active)
19,COCCCNC(=O)CCN(CCC(C)C)C(=O)c1cc(C)oc1C,inactive
20,C=CCCC(=O)Nc1nc(C)c(-c2csc(Nc3ccc(Cl)cc3)n2)s1,inactive
21,CCOC(=O)Cc1csc(NC(=S)NC(=O)c2ccc(C)cc2)n1,inactive
22,COc1ccccc1NC(=O)Cn1c(=O)n(CCC(=O)NCC2CCCO2)c(=O)c2cc(OC)c(OC)cc21 (stereo not given),inactive
23,CC(C)C(=O)NCC1CN(Cc2ccccc2)C(=O)c2c(ccnc2-c2ccc(OCC(=O)O)cc2)O1 (stereo not given),2.11 µM (active)

row,SMILES,Potency
1,COc1cccc(NC(=O)c2sc3nc(C)c(C(=O)Nc4ccc(C)cc4C)c(-c4ccccc4Cl)c3c2N)c1,2.66 µM (active)
2,COc1ccccc1CC(=O)N1CCC2(CC1)N=C(c1cccc(Br)c1)NO2,inactive
3,Cc1oc2ccc(O)c(CN(C)Cc3ccccc3)c2c1C(=O)Nc1cccc(C(F)(F)F)c1,2.11 µM (active)
4,O=C(Cc1c[nH]c2ccccc12)N1CCc2c(nc(-c3ccc(F)cc3)[nH]c2=O)C1,inactive
5,Oc1c(CN2CCCCC2)cc(COCc2ccccc2)c2cccnc12,8.41 µM (active)
6,Cc1c(CN2CC(Oc3ccccc3C(=O)NCc3ccccc3)C2)cnn1C,4.22 µM (active)
7,CCCN1C(=O)Cc2cc(C(=O)NCc3ccc(C)c(C)c3)ccc21,inactive
8,CN(C)CC(CCC(CN(C)C)C(O)(c1ccccc1)c1ccccc1)C(O)(c1ccccc1)c1ccccc1 (stereo not given),2.11 µM (active)
9,CCCn1c(=N)c(C(=O)NC2CCCCC2)cc2c(=O)n3cc(C)ccc3nc21,inactive
10,COc1ccc(Br)cc1C1C(C(=O)Nc2ccc(C)cc2C)=C(C)Nc2ncnn21 (stereo not given),inactive
11,Cc1ccc(Nc2cc(=O)oc3ccccc23)c(C)c1,inactive
12,Cc1ccc2c(n1)N(C)[C@H](CO)CCN(Cc1ccc(C(F)(F)F)cc1)C2,15.3 µM (active)
13,COc1cccc(NC(=O)c2ccc3c(c2)NC(C)(CCCCN2CCOCC2)CO3)c1 (stereo not given),inactive
14,CCc1cccc(NC(=O)N2CCCC(c3noc(COc4ccccc4F)n3)C2)c1 (stereo not given),inactive
15,O=C1C(Nc2ccccc2)=C/C(=N/S(=O)(=O)c2cccs2)c2ccccc21,0.335 µM (active)
16,CCCn1cnnc1CNC(=O)CC1C(=O)NCCN1Cc1ccoc1 (stereo not given),inactive
17,COc1cccc(CN2C(=O)OC3(CCN(Cc4ccc5c(c4)CCO5)CC3)C2(C)c2cccnc2)c1 (stereo not given),4.73 µM (active)
18,CCOC(=O)c1ccc(NC2=CC(c3ccc(F)cc3)N(c3ccc(C(=O)OCC)cc3)C2=O)cc1 (stereo not given),8.41 µM (active)
19,F[C@@H]1CN(CC2CC2)C[C@@H]1OCc1nc2ccccc2o1,inactive
20,CN1CCN(c2cc(=O)c3ccnc(N4CCOCC4)c3o2)CC1,inactive
21,COc1ccc(NC(C)C(=O)Nc2cc(C(F)(F)F)ccc2N2CCOCC2)c(OC)c1 (stereo not given),0.842 µM (active)
22,O=C(CCC[C@H]1NC[C@@H]2C[C@H]1CN(Cc1ccccc1)C2)NCCCN1CCCc2ccccc21,10.6 µM (active)
